Experimental data from PubChem BioAssay AID504333 (National Center for Advancing Translational Sciences (NCATS), 2011).
Where “and” joins values, the source holds several entries; their conditions need not be identical. Equal entries are not always repeated. In all, about 360,000 compounds went through this assay and about 16,000 (4.4%) were called active. About 9% were inconclusive and are not listed. The sample holds actives, similar compounds and a random draw of the others, so the mix is not that of the screen. The call rests on the fitted dose curve; in most records, active means well fitted inhibition curve with a large enough effect; inconclusive means small, poorly fitted or top-dose-only effect; inactive means no such curve, though single readings can be large or run the other way. Where a structure was tested more than once in an assay, its records may differ in their call.

Biological target: Bromodomain adjacent to zinc finger domain protein 2B (Homo sapiens) (UniProt Q9UIF8)
Test: qHTS Assay for Inhibitors of BAZ2B; further: nearly all actives have a fitted effect of over 60% in size
Settings: AlphaScreen BAZ2B-H3K14Ac peptide displacement; series mostly up to 114 µM; activity change, negative = inhibition: at the top concentration
In short: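 BAZ2B 50 nM plus b-H3(5-23)K14Ac 50 nM, PBS pH 7.4/0.01% Tween-20, 30 min RT; compound added (max 110 uM), 30 min RT; streptavidin donor/Ni-chelate acceptor beads 10 ug/mL final, 20 min dark; AlphaScreen read.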
On the % scale 0 is the no-effect control and ±100 the full control effect; potency means the concentration at half of the fitted maximal effect.

Sequence of Bromodomain adjacent to zinc finger domain protein 2B (Homo sapiens) (Q9UIF8 whole entry, looked up, the tested form may be a part): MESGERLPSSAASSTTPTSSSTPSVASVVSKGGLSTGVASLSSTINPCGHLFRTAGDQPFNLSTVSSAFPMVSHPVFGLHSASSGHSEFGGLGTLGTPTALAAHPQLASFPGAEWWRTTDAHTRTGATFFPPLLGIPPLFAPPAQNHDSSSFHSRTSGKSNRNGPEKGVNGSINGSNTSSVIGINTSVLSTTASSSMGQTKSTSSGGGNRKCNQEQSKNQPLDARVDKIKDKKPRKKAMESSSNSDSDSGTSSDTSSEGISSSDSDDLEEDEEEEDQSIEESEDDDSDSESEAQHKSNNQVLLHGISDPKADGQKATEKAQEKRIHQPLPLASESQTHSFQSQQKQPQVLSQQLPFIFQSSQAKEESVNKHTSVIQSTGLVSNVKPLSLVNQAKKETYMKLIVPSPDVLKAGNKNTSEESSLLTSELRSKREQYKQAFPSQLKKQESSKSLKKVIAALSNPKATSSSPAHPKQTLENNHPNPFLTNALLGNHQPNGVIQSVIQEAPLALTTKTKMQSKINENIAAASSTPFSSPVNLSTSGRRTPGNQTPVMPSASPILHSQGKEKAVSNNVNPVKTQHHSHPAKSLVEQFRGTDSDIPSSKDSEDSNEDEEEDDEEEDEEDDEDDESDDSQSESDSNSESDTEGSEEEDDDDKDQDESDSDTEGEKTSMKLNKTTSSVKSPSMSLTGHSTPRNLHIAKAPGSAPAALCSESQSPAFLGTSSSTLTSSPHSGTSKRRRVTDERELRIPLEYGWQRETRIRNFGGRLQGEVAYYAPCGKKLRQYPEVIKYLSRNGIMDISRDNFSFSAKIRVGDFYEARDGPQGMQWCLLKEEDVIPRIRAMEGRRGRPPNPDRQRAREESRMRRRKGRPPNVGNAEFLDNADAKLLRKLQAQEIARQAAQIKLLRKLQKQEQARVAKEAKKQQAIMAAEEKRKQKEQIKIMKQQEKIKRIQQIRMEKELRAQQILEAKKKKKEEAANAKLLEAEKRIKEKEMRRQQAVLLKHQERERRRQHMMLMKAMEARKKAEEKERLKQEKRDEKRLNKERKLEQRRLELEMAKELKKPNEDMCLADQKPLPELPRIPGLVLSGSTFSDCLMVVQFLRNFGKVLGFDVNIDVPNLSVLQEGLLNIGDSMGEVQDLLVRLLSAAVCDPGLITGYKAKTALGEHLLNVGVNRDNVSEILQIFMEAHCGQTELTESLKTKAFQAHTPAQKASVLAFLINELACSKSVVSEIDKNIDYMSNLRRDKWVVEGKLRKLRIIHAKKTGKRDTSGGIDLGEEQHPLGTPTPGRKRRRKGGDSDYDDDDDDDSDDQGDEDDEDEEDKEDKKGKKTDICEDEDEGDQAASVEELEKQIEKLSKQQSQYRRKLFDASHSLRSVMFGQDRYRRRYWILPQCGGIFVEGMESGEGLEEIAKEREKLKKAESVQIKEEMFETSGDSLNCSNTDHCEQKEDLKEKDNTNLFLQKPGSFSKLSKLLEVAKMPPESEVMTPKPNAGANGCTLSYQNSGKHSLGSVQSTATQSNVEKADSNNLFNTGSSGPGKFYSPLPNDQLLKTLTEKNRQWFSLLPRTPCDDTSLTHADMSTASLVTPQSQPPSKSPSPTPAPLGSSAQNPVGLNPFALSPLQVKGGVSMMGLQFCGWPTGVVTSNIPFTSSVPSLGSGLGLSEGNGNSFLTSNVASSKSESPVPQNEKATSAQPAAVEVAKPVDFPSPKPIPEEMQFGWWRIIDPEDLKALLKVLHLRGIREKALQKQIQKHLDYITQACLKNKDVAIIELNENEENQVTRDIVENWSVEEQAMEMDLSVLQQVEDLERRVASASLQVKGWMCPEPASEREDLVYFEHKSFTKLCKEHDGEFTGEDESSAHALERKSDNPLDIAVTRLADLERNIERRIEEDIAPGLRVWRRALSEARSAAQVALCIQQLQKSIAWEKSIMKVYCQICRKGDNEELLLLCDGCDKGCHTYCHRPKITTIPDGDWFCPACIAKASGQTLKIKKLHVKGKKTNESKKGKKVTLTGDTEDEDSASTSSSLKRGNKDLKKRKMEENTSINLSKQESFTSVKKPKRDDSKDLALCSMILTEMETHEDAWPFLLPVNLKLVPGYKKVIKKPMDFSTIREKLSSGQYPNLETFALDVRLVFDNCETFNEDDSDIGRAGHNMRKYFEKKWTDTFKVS

SMILES	activity change, negative = inhibition	Potency
CN=C1S/C(=C\c2c(OC)cc(OC)cc2OC)C(=O)N1C	-0.785% (inactive)	
Oc1c(CN2CCN(c3ccc(F)cc3)CC2)cc(Cl)c2cccnc12		22.4 µM (active)
O=C1Cc2cc(S(=O)(=O)Nc3ccc(OC(F)(F)F)cc3)cc3c2N1CCC3	1.13% (inactive)	
CC(=O)N1CCN(CC(=O)Nc2ccc(C)c(F)c2)CC1		44.7 µM (active)
COc1cc(C(=O)N(Cc2ccc(N(C)C)cc2)C2CCS(=O)(=O)C2)cc(OC)c1OC (stereo unspecified)	-22.1% (inactive)	
Cc1ccc2oc3c(c(=O)c2c1)C(c1ccc(O)cc1)N(Cc1ccc2c(c1)OCO2)C3=O (stereo unspecified)	-0.588% (inactive)	
CCSc1nnc(NC(=O)c2cc(=O)c3cc(C)c(C)cc3o2)s1	-3.2% (inactive)	
CCN(CCCNC(=O)c1ccc2c(c1)NC(=O)CN2C)c1cccc(C)c1		50.1 µM (active)
COc1cc(N2CCCC2)c(OC)cc1/C=C(/C#N)c1cccc(Br)c1		10 µM (active)
Cc1ccccc1OCC(=O)Nc1nnc(S(=O)(=O)N2CCCC2)s1		inactive and 3.55 µM (active)
CC(=O)Nc1cccc(/C(C)=N/NC(=O)c2c(-c3ccccc3Cl)noc2C)c1	5.83% (inactive)	
Cc1cccc(NC(=S)NCc2ccc3[nH]c4c(c3c2)CCCC4)c1		39.8 µM (active)
CCCCNC(=O)C1CCCN(c2nnc(C)c3c(C)n(-c4ccc(Cl)cc4)nc23)C1 (stereo unspecified)	-11.8% (inactive)	
COc1ccc(/C=C(\C#N)C(=O)OCC(=O)N(C)C2CCS(=O)(=O)C2)cc1 (stereo unspecified)	12.8% (inactive)	
CCN(C(=O)Cn1cnc2sc(C)c(S(=O)(=O)N3CCN(c4ncccn4)CC3)c2c1=O)c1ccccc1F	-1.72% (inactive)	
COc1ccc(NC(=O)Cn2c(=O)cc(C)c3c(C)nn(-c4cccc(Cl)c4C)c32)cc1OC	6.48% (inactive)	
CCCCN1C(=O)/C(=C2/C=CC=CN2C)SC1=S		44.7 µM (active)
COC(=O)c1cc(NC(=O)c2cnc(SC)nc2-c2ccccc2)cc(C(=O)OC)c1	2.05% (inactive)	
O=c1[nH]c2ccccc2n2c(-c3ccccc3)nnc12		20 µM (active)
COc1cccc(N2CCN(C(=O)CCCCCn3c(=O)[nH]c4ccccc4c3=O)CC2)c1	-17.1% (inactive)	
O=C(c1ccncc1)N1CCN(c2ccc3ccccc3n2)CC1	-12.4% (inactive)	
O=[N+]([O-])c1cc(C(F)(F)F)ccc1NN=C1CCCC1		10 µM (active)

SMILES	activity change, negative = inhibition	Potency
CCOC(=O)c1c(C)[nH]c(CCC(=O)NCCCN2CCN(c3cc(C)ccc3C)CC2)c1C	-32.7% (inactive)	
Cc1ccc(C(=O)CC2(O)C(=O)N(CCc3ccccc3)c3ccc(Br)cc32)cc1 (stereo unspecified)	-13.9% (inactive)	
C=CCN(C(=O)c1cc(C)cc(C)c1)C1(C(=O)Nc2ccccc2)CCN(C(C)C)CC1	-20.7% (inactive)	
O=C(NCc1ccc(F)cc1)c1ccc2nc(N3CCCCC3)sc2c1	9.7% (inactive)	
CCc1cccc(NC(=O)CN(c2ccc(C)c(C)c2)S(=O)(=O)c2ccsc2C(=O)OC)c1	-6.76% (inactive)	
CCc1nnc(SCc2c(F)cccc2Cl)c2cc3sccc3n12	-6.2% (inactive)	
Cc1ccc(CCNC(=O)c2ccc3c(c2)N(Cc2cc(C)ccc2C)C(=O)c2ccccc2S3=O)cc1 (stereo unspecified)	-17.4% (inactive)	
CCOc1c(Br)cc(/C=C2\C(=O)N(CCC#N)N=C2C)cc1OC	-0.0526% (inactive)	
COc1cc(C(=O)NCC(c2ccc(Cl)cc2)N2CCOCC2)cc(OC)c1OC (stereo unspecified)	-32.1% (inactive)	
CCc1ccc(CN(Cc2ccco2)C(=O)COc2ccc(Cl)c(C)c2)cc1	40.4% (inactive)	
O=C(CCc1ccccc1)NNc1ccc(F)cc1	-4.02% (inactive)	
O=C(NCCCO)c1nn(-c2ccc(Cl)cc2)nc1CO	1.22% (inactive)	
CCN1C(=O)c2ccccc2S(=O)c2ccc(C(=O)NCc3ccc(F)cc3)cc21 (stereo unspecified)	-14.5% (inactive)	
O=C(CCC1CCCN(Cc2ccc(O)c(Cl)c2)C1)NCc1ccccc1F (stereo unspecified)	-15% (inactive)	
Cc1ccccc1NC(=O)c1cc(S(=O)(=O)Nc2cccc(C(=O)O)c2)ccc1Cl	-0.0282% (inactive)	
COc1cc(Nc2nc(-c3ccc(OC)c(OC)c3)nc3ccccc23)cc(OC)c1	-14.7% (inactive)	
Cc1c(Cl)cccc1NC(=O)C1CCCN(C(=O)c2cnn(-c3ccccc3)c2-n2cccc2)C1 (stereo unspecified)	-19.3% (inactive)	
CN(Cc1ccccc1)c1ccc(-c2nc(-c3ccccc3)no2)cc1[N+](=O)[O-]	-22.6% (inactive)	
COc1ccc(/C(O)=C2/C(=O)C(=O)N(CCCN(C)C)C2c2ccccc2)cc1OC (stereo unspecified)	6.91% (inactive)	
CC1=C(C(=O)N2CCN(c3cccc(C(F)(F)F)c3)CC2)C2(CCCCC2)OC1=O	-9.34% (inactive)	
CCOc1ccccc1CNCc1c(C(=O)O)c(C)n(Cc2ccc(C)cc2)c1C	-15.7% (inactive)	
N#Cc1nc(COc2ccc(Cl)cc2)oc1N1CCCC1		39.8 µM (active)

SMILES	activity change, negative = inhibition	Potency
COc1ccc2c(c1)C(C)=CC(C)(C)N2C(=O)Nc1ccccc1		50.1 µM (active)
Cc1ccc(CCNC(=O)c2ccc(CS(=O)(=O)Cc3cccc(C)c3)o2)cc1	7.63% (inactive)	
COc1ccc(OC)c(CNC(=O)c2c3c(nc4ccccc24)C(=O)N(C2CCCCC2)C3)c1	-9.86% (inactive)	
CCOC(=O)c1ccc(NC(=O)c2c(NCc3cccc(OC)c3)sc3c2CCC3)cc1	3.03% (inactive)	
COC(=O)c1cn(C(=O)c2ccc(Cl)cc2)c2ccccc12	44.8% (inactive)	
COc1ccc(-c2nc3n(c2Br)CCC3)cc1		50.1 µM (active)
CCn1c(SCC(=O)NC2CC2)nnc1-c1ccncc1	-5.24% (inactive)	
Cc1ccc(NC(=O)Nc2sc3nc4n(c(=O)c3c2C)CCC(C)CC4)c(Cl)c1 (stereo unspecified)	18.2% (inactive)	
COc1ccc(Cl)cc1NC(=O)Cn1c(=O)c2ccccc2n2nncc12	-22.9% (inactive)	
Cc1nc(SCCOc2ccc(Cl)cc2)[nH]c(=O)c1Cc1ccccc1	0.0225% (inactive)	
Cc1cc(NC(=O)c2cccc(Cl)c2)ccc1-c1cc2ccccc2oc1=O	5.75% (inactive)	
O=C(O)c1ccc(-n2nc(-c3ccccc3)c3ccccc3c2=O)cc1	2.92% (inactive)	
NC(=O)c1c(Nc2nc3c(F)cccc3s2)sc2c1CCCC2	-17.7% (inactive)	
O=C(COC(=O)c1ccccc1SCC(=O)N1CCCC1)Nc1ccccc1OC(F)F	3.45% (inactive)	
Cc1oc(-c2ccccc2)nc1Cn1c(SCc2cccc(C(F)(F)F)c2)nc2cccnc21	-3.84% (inactive)	
COc1ccccc1OCC(=O)OCc1cc(-c2ccco2)on1	12.1% (inactive)	
O=S(=O)(c1ccc(Cl)cc1)c1nnn2c1nc(NC1CCCC1)c1sccc12	-14% (inactive)	
Fc1ccc(-c2ccc(CNCc3ccccn3)o2)cc1Cl		31.6 µM (active)
COc1ccc2c(c1)N(C)/C(=C1/SC(=S)N(NC(C)=O)C1=O)S2	-7.93% (inactive)	
CCCCc1nn2c(=O)cc(COC(=O)c3ccccc3NC(=O)C(C)(C)C)nc2s1	1.02% (inactive)	
COc1ccccc1C(=O)N1CCN=C1SCc1cccnc1	-5.61% (inactive)	
COc1ccc(C2C(C#N)=C(N)N(c3ncn[nH]3)C3=C2C(=O)CCC3)cc1 (stereo unspecified)		79.4 µM (active)
